# IL1B secr inh – blocks inflammasome-driven IL-1 beta release | activity change, % at 57.5 µM | THP-1 LPS/ATP IL-1B secretion, AlphaLISA, 16 h; active compounds read low | AID 743279 | 360,000 tested, 4.7% active; in the data active = activity change below about -50%; inconclusive = mostly about -30% to -49%; also: % is scaled to controls: 0 for no effect and ±100 for the full control effect
#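 Secreted IL-1B measured by AlphaLISA bead assay after 16 h compound exposure of THP-1 cells; compounds (final up to 57.5 uM) added 1 h before LPS (250 ng/mL) and ATP (1.25 mM) stimulation; lower signal means less secretion.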
# TDP1 cell CPT – DT40-hTDP1 cell growth loss with CPT; chicken DT40 Tdp1-/-;hTDP1 cells + 20 nM CPT, ATP luminescence, 48 h; Potency, µM (top dose mostly 46.2 µM), for the others: at the highest dose activity change, negative = growth inhibition, hits mostly inhibitors; 420,000 tested, 12% active; also: potency is read from the fitted curve at half-maximal effect; % is scaled to controls: 0 for no effect and ±100 for the full control effect; nearly all actives have a fitted effect of over 55% in size
#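 Cell growth measured by CellTiter-Glo luminescence after a minimum 48 h, 37 C compound exposure with 20 nM CPT in Tdp1-knockout DT40 cells stably expressing hTDP1, seeded 400/well; qHTS titration format.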
# DRD3 antagonist – D3 dopamine receptor (human) antagonism; max response, negative = inhibition, %; D3R cells, DiscoveRx beta-arrestin luminescence, antagonist mode; active compounds read low; 360,000 tested, 2.5% active; P35462; in the data active = max response below about -50%; inconclusive = no clear call, values can overlap the other calls; also: % is scaled to controls: 0 for no effect and ±100 for the full control effect
# Target sequence (P35462 whole entry, looked up): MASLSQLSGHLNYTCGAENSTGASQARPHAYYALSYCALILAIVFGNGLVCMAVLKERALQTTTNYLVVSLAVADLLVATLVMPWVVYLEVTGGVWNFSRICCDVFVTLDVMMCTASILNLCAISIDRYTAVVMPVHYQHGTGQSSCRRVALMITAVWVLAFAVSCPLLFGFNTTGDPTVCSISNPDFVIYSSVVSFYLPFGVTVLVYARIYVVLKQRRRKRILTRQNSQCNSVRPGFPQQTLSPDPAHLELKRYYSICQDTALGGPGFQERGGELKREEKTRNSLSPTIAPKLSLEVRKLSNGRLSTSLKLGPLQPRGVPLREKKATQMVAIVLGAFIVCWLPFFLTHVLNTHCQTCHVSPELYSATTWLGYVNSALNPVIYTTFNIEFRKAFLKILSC
#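 Cells expressing the human receptor were seeded at 1500 cells/well, incubated overnight at 37 degrees C in 5% CO2, then exposed to library compounds with dopamine controls for 90 minutes at 37 degrees C before luminescent detection.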
# TDP1 cell noCPT – qHTS for Inhibitors of human tyrosyl-DNA phosphodiesterase 1 (TDP1): qHTS in cells in absence of CPT. DT40 Tdp1-/- hTDP1 cells, no CPT, ATP luminescence, 48 h. Potency, µM (highest dose often 46.2 µM), for inactives: top-dose activity change, negative = growth inhibition, hits mostly inhibitors. 420,000 tested, 15% active; also: potency is read from the fitted curve at half-maximal effect; % is scaled to controls: 0 for no effect and ±100 for the full control effect; nearly all actives have a fitted effect of over 55% in size
#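 Growth kinetics read by CellTiter-Glo luminescence after ≥48 hr at 37 °C. Cells: DT40 Tdp1-/- stably carrying human TDP1, 400 per well, compound exposure in the absence of CPT (DMSO vehicle).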
# DRD3 agonist – activates the human D3 dopamine receptor. P35462. D3R DiscoveRx beta-arrestin cells, luminescence, 90 min. AID 652048. 410,000 tested, 0.58% active. max activation, %; in the data active = max activation above about 30%; also: 0% is about no effect
#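 Agonist-mode cell screen: cells plated at 1500/well and incubated overnight at 37 °C, then exposed to library compounds for 90 min at 37 °C. Detection reagent was added for 30–60 min at room temperature, and luminescence was read.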
# ClpP mod – qHTS Assay for Activators of ClpP. ATP-dependent Clp protease proteolytic subunit (Bacillus subtilis (strain 168)), P80244. purified B. subtilis ClpP, FRET peptide cleavage, 20 min. Potency, µM (highest dose often 57.5 µM), for the others: top-dose activity change, negative = active. 340,000 tested, 1.9% active; active = well fitted falling curve with a large enough effect; inconclusive = small, poorly fitted or top-dose-only effect; inactive = no such curve, though single readings can be large or run the other way; also: potency is read from the fitted curve at half-maximal effect; the source files actives as falling curves though it sought activators and does not explain the sign; nearly all actives have a fitted effect of over 65% in size
# Target sequence (P80244 whole entry, looked up): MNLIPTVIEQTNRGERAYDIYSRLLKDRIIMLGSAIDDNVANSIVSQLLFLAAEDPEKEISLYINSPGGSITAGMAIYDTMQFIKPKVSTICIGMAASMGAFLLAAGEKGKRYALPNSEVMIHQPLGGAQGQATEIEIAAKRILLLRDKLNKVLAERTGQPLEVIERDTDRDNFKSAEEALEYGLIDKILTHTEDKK
#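 Purified B. subtilis ClpP, 10 microg/mL final in Tris/HCl pH8 with KCl, BSA, glycerol and Tween-20, cleaved an Abz/nitrotyrosine-quenched decapeptide. Fluorescence (ex 320, em 430) was read at 0 and 20 min at room temperature. Delta was normalized to 5.8 microM ADEP and DMSO/no-enzyme controls.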
# Active calls of the source: *; u = inconclusive; x = no result given; [ ] = remark or other dose. Shown are actives, neighbours in structure and some others; about 21% of the full set was active somewhere. Unless noted, calls follow the shape of the dose curve; as a rule, active = well fitted inhibition curve with a large enough effect; inconclusive = small, poorly fitted or top-dose-only effect; inactive = flat fitted curve, though single readings scatter.
SMILES,IL1B secr inh,TDP1 cell CPT,DRD3 antagonist,TDP1 cell noCPT,DRD3 agonist,ClpP mod
CCn1c(CSc2nc(C)cc(C)n2)nnc1SCC(=O)Nc1nc(-c2ccccc2)cs1,32,21µM*,27,u,2,-1%
CCCCN1CCCCC1(C)C(=O)NCc1cccc(OC)c1 (stereo not drawn),29,-30%,30,u,7,0%
CCOC(=O)c1ccc(CSC(=N)N)o1,-12,29µM*,-11,u,-6,0%
Cc1nc2ncnn2c(C)c1Cc1ccccc1Cl,-7,-35%,-82*,-21%,5,-2%
Cc1ccc(NC(=S)NNC(=O)CCn2cc(C)cn2)cc1,21,-1%,u,-10%,-8,-1%
COC(=O)[C@@]12C[C@@H](CC(=O)N3CCSCC3)C(=O)N(Cc3ccccc3)C1=CCC(C)(C)C2,-11,-16%,7,u,5,0%
Cc1ccc(C2c3[nH]c4ccccc4c3CCN2C(=O)CCC2CCCC2)cc1 (stereo not drawn),x,16µM*,x,u,6,-5%
N#C/C(=C\c1ccccc1Br)C(=O)NC1CC1,-9,u,0,-26%,-8,1%
CN1CCN(C(=O)Cn2ncc3c4ccccc4n(Cc4ccc(F)cc4)c3c2=O)CC1,x,15µM*,x,7.3µM*,-1,4%
COc1cccc(CNC(=O)c2cccnc2Sc2ccccc2)c1,u,-3%,-1,12%,-3,-1%
Cc1noc(C)c1-c1ccc(C(=O)NCC2CC2)c2occc12,16,u,27,u,8,-8%
COc1ccc(OC)c2c(C)cc(N3CCN(C(=O)c4ccc(F)cc4)CC3)nc12,0,u,-20,u,-2,20µM*
CC(C)NC(=O)N(C)C[C@H]1Oc2ccc(NC(=O)Nc3ccc(C(F)(F)F)cc3)cc2C(=O)N([C@H](C)CO)C[C@@H]1C,-18,-8%,0,-16%,-16,0%
C[C@@H]1CN([C@H](C)CO)C(=O)CCCn2nncc2CO[C@@H]1CN(C)C(=O)c1cc(-c2ccccc2)on1,-12,-26%,-20,u,-7,-3%
CC(=O)c1cccc(NS(=O)(=O)c2cc3c(cc2C)N(C(C)=O)CCO3)c1,9,u,15,u,-10,-1%
O=C(NC1CCCC1)C1c2ccccc2OCC(=O)N1Cc1ccc2c(c1)OCO2 (stereo not drawn),-4,-7%,-9,u,-2,-1%
Cc1cccc(C2NC(=O)c3ccccc3N2)c1 (stereo not drawn),0,3.3µM*,-29,5.2µM*,6,28µM*
C=CCNc1nc(C(=O)OCC)nc2ccccc12,-10,-5%,-13,-20%,-1,-8%
COc1ccc(OC)c(/C=C/C(=O)Nc2cccc(S(=O)(=O)N3CCCC3)c2)c1,-19,23µM*,-1,29µM*,-1,4%
CSc1nc(C(=O)NCc2nc(-c3cccc(NC(=O)c4ccc(C)s4)c3)oc2C)cs1,x,9%[9.04 µM],x,-2%,x,x
CCOC(=O)C(CC)(CC)C(=O)/C=C/c1ccc(Br)cc1,-103*,u,u,16µM*,-11,-1%
O=S(=O)(Nc1nc2ccccc2nc1N1CCc2ccccc2C1)c1ccc(Cl)cc1,-9,u,9,u,18,u
C=Cc1ccc2c(c1)N(C)C(=C)S2,-11,16µM*,-24,23µM*,-3,x
Cc1ccc(C)c(N2CCN(C(=O)CCn3c(=O)c4cccn4c4cccnc43)CC2)c1,x,u,x,21µM*,4,-25%
O=C(CCCN1C(=O)/C(=C/c2ccccc2Cl)SC1=S)NCCCN1CCOCC1,-104*,21µM*,0,u,-22,1%
SMILES,IL1B secr inh,TDP1 cell CPT,DRD3 antagonist,TDP1 cell noCPT,DRD3 agonist,ClpP mod
Nc1ccc(O)c(-c2nc3ccccc3s2)c1,-7,13µM*,0,16µM*,-5,-1%
CCCC(=O)n1nc(-c2ccco2)nc1NCc1ccccc1Cl,x,-26%,x,-1%,6,-1%
COc1cc(/C=C/C(=O)N2CCN(Cc3ccccc3)CC2)cc(OC)c1OC,4,-73%,-2,18µM*,-2,u
O=C(NCCc1c[nH]c2ccccc12)C(=O)NCC1OCCCN1S(=O)(=O)c1ccc(F)cc1 (stereo not drawn),0,18µM*,18,u,6,0%
CN(C)Cc1ccccc1-c1cncnc1NC1CC1,x,-3%,x,-13%,x,x
Cc1cccc(-c2cc(C(=O)Nc3ccc4c(c3)OCCO4)c3ccccc3n2)c1,-20,29µM*,-3,13µM*,2,-11%
CC1=CC(C)C(/C=N/n2cnnc2)C(C)C1 (stereo not drawn),-12,-4%,7,-27%,-19,1%
CCCNC(=S)Nc1ccc(F)cc1F,27,-1%,19,u,2,1%
COc1ccccc1NC(=O)CSc1ncc(CO)n1Cc1ccc(F)cc1,-8,u,1,u,1,0%
O=C(COC(=O)c1ccc(O)cc1)Nc1ccc(OC(F)F)cc1,36,u,-29,16µM*,0,x
CSc1ccc(CN(C)C(=O)COc2ccc(C(=O)c3ccccc3)cc2)cc1,23,u,-6,15µM*,15,0%
COc1ccc(NC(=O)CSC2=Nc3ccccc3C3=NC(CC(=O)NCc4ccc(F)cc4)C(=O)N23)cc1 (stereo not drawn),x,-7%,x,-15%,-14,-1%
Cc1ccc(C([O-])=C(C(=S)NCc2ccccc2)[n+]2cccc(CO)c2)cc1[N+](=O)[O-],12,0%,-22,x,-16,x
NC(=O)CSc1nnc(-c2cccc(S(=O)(=O)N3CCOCC3)c2)n1C1CCCCCC1,0,5.8µM*,7,7.3µM*,0,1%
Cc1c(Cc2c(C)n(C)n(-c3ccccc3)c2=O)c(=O)n(-c2ccccc2)n1C,0,-5%,1,-17%,2,-1%
CCOC(=O)N(C)c1c(CC)nc2c(OCc3cccc(Cl)c3)cccn12,-7,u,7,u,-3,-4%
O=C(Cn1cc(C(=O)c2ccncc2)c(=O)c2cc(F)ccc21)Nc1ccc(Cl)cc1,x,u,x,u,-12,-2%
O=C(COc1ccc(Br)cc1)N1CCOCC1,-7,-11%,-4,-16%,-2,0%
Cc1cccc(C)c1C(=NCCCN(C)C)c1ccccc1,28,-15%,-78*,-29%,-8,-1%
CC(C)(C)[C@@H]1COC(=O)[C@@H](Cc2ccc(F)cc2)C/C=C\C[C@H](CC(=O)N(CCO)Cc2ccccc2)C(=O)N1,-19,23µM*,31,u,-1,-2%
Cc1c(C(=O)NCCN2CCOCC2)oc2ccccc12,0,-7%,u,-23%,1,-1%
Cc1cc(Br)c(OCc2ccc(C(=O)N/N=C/c3ccc[nH]3)cc2)c(Br)c1,-62*,u,u,u,-1,6%
